ChEMBL document CHEMBL3988442, “University of Dundee, Small-Polar-MMV Screening Library” (2021)
In all, about 48,000 compounds went through this assay and about 13,000 (27%) showed an effect of 50% or more. The list shows a part of the results.

tested on: Wolbachia pipientis; assay: Anti-Wolbachia Cell-Based Screen; format: functional; design: scale not given: in the data most compounds retested in dose-response had high values; settings: 5 µM

Question: How did the “Percent Effect” value turn out when `O=C(c1cccs1)N1CCC(n2nc(-c3ccco3)ccc2=O)CC1` was run?
Answer: The value was -4.214%.

Question: With `CN(CCCOc1ccccc1)C(=O)CN1CCc2cncnc2C1` as the compound, how does the “Percent Effect” value read?
Answer: The value was 0.7453%.

Question: How did the “Percent Effect” value turn out when `NC(=O)c1ccc(CN2CCCC(N3CCCC3)C2)cc1` (centres undefined) was run?
Answer: The value was -7.606%.

Question: For `CC(C)(C)c1cc(C(=O)N2CCC(c3cnccn3)CC2)[nH]n1`, which “Percent Effect” value is on record?
Answer: The value was 96.1%.

Question: How did the “Percent Effect” value turn out when `CC(C)(C)C(=O)NCCC(=O)N1CCC(Nc2cccnn2)CC1` was run?
Answer: Its value is 101.9%.

Question: With `Cc1noc(CCCc2nc(C3CCOC3)no2)n1` (centres undefined) as the compound, how does the “Percent Effect” value read?
Answer: Its value is 78.93%.

Question: With `CN(CCn1cccn1)S(=O)(=O)c1ccc(C#N)cc1` as the compound, how does the “Percent Effect” value read?
Answer: The value was -4.99%.

Question: `Cc1nc(-c2ccsc2)ccc1C(=O)N1CCn2c(C)nnc2C1` was tested. Which “Percent Effect” value did it give?
Answer: The value was -2.134%.

Question: With `CC(C)(O)CN1CCN(C(=O)c2ccn(-c3cccc(F)c3)n2)CC1` as the compound, how does the “Percent Effect” value read?
Answer: Its value is -183.4%.

Question: How did the “Percent Effect” value turn out when `Cc1nc(CSCCC(=O)NCc2ccncc2)cs1` was run?
Answer: Its value is 95.93%.

Question: With `CC(=O)NC1CCN(c2nc(C)nc3c2c(C)nn3C)C1` (centres undefined) as the compound, how does the “Percent Effect” value read?
Answer: Its value is -5.882%.

Question: How did the “Percent Effect” value turn out when `Cn1cc(CN2CCCC3(COCCN(Cc4c[nH]nn4)C3)C2)cn1.O=C(O)C(F)(F)F.O=C(O)C(F)(F)F` (centres undefined) was run?
Answer: Its value is -3.726%.

Question: How did the “Percent Effect” value turn out when `Cc1nc2ccc(-n3ncnc3[C@@H]3CCCN3S(C)(=O)=O)cc2s1` was run?
Answer: Its value is -0.8415%.

Question: For `COCC(=O)N1CCC(c2nccnc2Oc2cccnc2C)CC1`, which “Percent Effect” value is on record?
Answer: The value was 0.288%.

Question: For `CCOc1ccccc1C(CC(=O)N(C)c1ccccc1)NC(C)=O` (centres undefined), which “Percent Effect” value is on record?
Answer: Its value is 3.437%.

Question: Which “Percent Effect” value does the source give for `CCN1CCCC1CNCc1cc2cc3c(cc2[nH]c1=O)OCCO3` (centres undefined) here?
Answer: Its value is 90.42%.

Question: Which “Percent Effect” value does the source give for `COc1ncccc1CNC(=O)c1cccc(C)n1` here?
Answer: Its value is 6.477%.

Question: With `COc1ccc(N2CCN(C(=O)Cn3nc(C)c(C)c3C)C(C)C2)cc1` (centres undefined) as the compound, how does the “Percent Effect” value read?
Answer: The value was -0.23%.

Question: How did the “Percent Effect” value turn out when `CN1CC2(CCCN(Cc3ccccc3OCC(=O)O)C2)OC1=O` (centres undefined) was run?
Answer: The value was 0.6132%.

Question: `Cc1oncc1C(=O)N1CCC2(CCN(Cc3cccc(F)c3)C2=O)C1` (centres undefined) was tested. Which “Percent Effect” value did it give?
Answer: The value was 82.89%.

Question: With `CC(NC(=O)Cn1cccn1)c1ccc2c(c1)OCCO2` (centres undefined) as the compound, how does the “Percent Effect” value read?
Answer: The value was 96.81%.

Question: `CCCn1cc(-c2ccnc(NC3CCCc4ccccc43)n2)c(C)n1` (centres undefined) was tested. Which “Percent Effect” value did it give?
Answer: Its value is 2.739%.

Question: For `NC(=O)C1CCN(CCc2ccc(NCc3ccsc3)cc2)CC1`, which “Percent Effect” value is on record?
Answer: Its value is -14.27%.

Question: For `N#Cc1ccccc1OCCN1CCC(C(=O)N2CCOCC2)CC1`, which “Percent Effect” value is on record?
Answer: The value was -3.937%.

Question: Which “Percent Effect” value does the source give for `CNC(=O)[C@H]1C[C@@H]2CN(Cc3cccc(C)c3)C[C@H]1O2.O=C(O)C(F)(F)F` here?
Answer: The value was 116.6%.

Question: With `CCC(=O)N1CCC2(CCC(N3CCCC3)c3ccccc32)CC1.O=C(O)C(F)(F)F` (centres undefined) as the compound, how does the “Percent Effect” value read?
Answer: The value was 3.41%.

Question: With `CC(C)OCCN1CCC(Nc2ncccn2)CC1` as the compound, how does the “Percent Effect” value read?
Answer: Its value is 110.1%.

Question: `CC(NCc1ccc(OCC(N)=O)cc1)c1ccc(Cl)cc1.Cl` (centres undefined) was tested. Which “Percent Effect” value did it give?
Answer: The value was -2.794%.

Question: `CN1CCC(c2n[nH]c(=O)n2CC2CCCCC2)CC1` was tested. Which “Percent Effect” value did it give?
Answer: The value was 16.1%.

Question: With `CS(=O)(=O)c1ccc2c(c1)N(C(=O)Cc1cccc(F)c1)CCC2` as the compound, how does the “Percent Effect” value read?
Answer: Its value is 1.079%.

Question: With `O=C(CCC(=O)N1CCC(Cc2ccc(CO)cc2)C1)c1ccccc1` (centres undefined) as the compound, how does the “Percent Effect” value read?
Answer: The value was -6.413%.

Question: `O=C(c1cc2c(s1)CCC2)N1CCCC1Cn1cccn1` (centres undefined) was tested. Which “Percent Effect” value did it give?
Answer: Its value is 111%.

Question: Which “Percent Effect” value does the source give for `CC(C)NC(=O)N1CCc2onc(C(=O)NCCN(C)C)c2C1.O=C(O)C(F)(F)F` here?
Answer: The value was -1.789%.

Question: How did the “Percent Effect” value turn out when `O=C(C1CCC1)N1CCc2[nH]cnc2C12CCN(C1CCOCC1)CC2` was run?
Answer: Its value is 2.513%.

Question: How did the “Percent Effect” value turn out when `Cc1ccc(CSc2nc(N)cc(NCCC(N)=O)n2)cc1` was run?
Answer: Its value is -9.969%.

Question: `Cc1c(CN2CCCC(c3[nH]ncc3S(C)(=O)=O)C2)cnn1C` (centres undefined) was tested. Which “Percent Effect” value did it give?
Answer: The value was 3.915%.

Question: With `CCOc1cccc(C(=O)N2CCCn3nc(CCC(=O)O)cc3C2)c1` as the compound, how does the “Percent Effect” value read?
Answer: The value was -15.16%.

Question: For `O=C(CSc1ccccc1)N1C[C@H]2CC[C@@H]1CN(Cc1ccncc1)C2`, which “Percent Effect” value is on record?
Answer: Its value is -7.761%.

Question: Which “Percent Effect” value does the source give for `CC(C)n1cnc(C2CN(C)c3ccc(C(=O)NC4CCCC4)cc32)n1` (centres undefined) here?
Answer: Its value is -4.903%.

Question: For `CCc1ccc(C2CCCN2C(=O)CNC(=O)CCC(C)C)o1` (centres undefined), which “Percent Effect” value is on record?
Answer: The value was 9.018%.

Question: With `O=C1COC2(CCN(Cc3ccco3)CC2)CN1Cc1cccnc1` as the compound, how does the “Percent Effect” value read?
Answer: Its value is 107.7%.

Question: With `COCCN1C[C@H]2CCN(C(=O)Nc3ccccc3C)CC[C@H]2S1(=O)=O` as the compound, how does the “Percent Effect” value read?
Answer: The value was -14.97%.

Question: `Cc1cc(CC2COCCN(CCc3ccccc3)C2)ncn1` (centres undefined) was tested. Which “Percent Effect” value did it give?
Answer: The value was 136.2%.

Question: How did the “Percent Effect” value turn out when `CN(C)CC(=O)N1Cc2nnn(C)c2C(COCc2ccccn2)C1.O=C(O)C(F)(F)F.O=C(O)C(F)(F)F` (centres undefined) was run?
Answer: Its value is 6.818%.

Question: For `O=C1CC(N(C(=O)CCc2c[nH]c3ccccc23)C2CC2)C(=O)N1` (centres undefined), which “Percent Effect” value is on record?
Answer: Its value is 78.13%.

Question: `Cc1ccc(S(=O)(=O)Cc2noc([C@@H]3C[C@@H](O)CN3)n2)cc1` was tested. Which “Percent Effect” value did it give?
Answer: The value was 5.528%.

Question: With `NC(=O)C1CCCN(C(=O)c2ccc(-n3ccnc3)cc2)C1` (centres undefined) as the compound, how does the “Percent Effect” value read?
Answer: Its value is 0.2074%.

Question: Which “Percent Effect” value does the source give for `Cc1cc(C(=O)N[C@H]2CC[C@@]3(CCC(=O)N3)CC2)no1` here?
Answer: The value was -22.87%.

Question: Which “Percent Effect” value does the source give for `CCc1ncnc2c1CCN(Cc1ccc(OC)cc1)CC2.O=C(O)C(F)(F)F` here?
Answer: The value was -14.19%.

Question: How did the “Percent Effect” value turn out when `Cc1cc(C(=O)N2CCN(C(=O)Cc3ccccn3)CC2)c(C)s1` was run?
Answer: The value was 2.124%.

Question: How did the “Percent Effect” value turn out when `Cn1cccc1-c1nnc(C2(c3ccc4c(c3)OCO4)CCOCC2)o1` was run?
Answer: Its value is -12.47%.

Question: Which “Percent Effect” value does the source give for `CNC(=O)[C@@H](C1CC1)N1CCC[C@H]1C(=O)NCC(C)C.Cl` here?
Answer: Its value is 5.18%.

Question: With `Cn1c(CN2CCCCCC2)cc(=O)c(O)c1CN1CCCC1` as the compound, how does the “Percent Effect” value read?
Answer: The value was 177.4%.

Question: How did the “Percent Effect” value turn out when `CC(C)(NCc1cccc(C(N)=O)c1)c1ccc2c(c1)OCO2` was run?
Answer: Its value is 2.76%.

Question: With `O=C(CCn1cncn1)N1C[C@H]2CC[C@@H]1CN(Cc1ccncc1)C2` as the compound, how does the “Percent Effect” value read?
Answer: The value was 5.769%.

Question: How did the “Percent Effect” value turn out when `CC1CCN(CC(O)CNc2ccc(Cl)cn2)CC1` (centres undefined) was run?
Answer: The value was 15.58%.

Question: How did the “Percent Effect” value turn out when `Cc1nc([C@H]2C[C@@H]3CCN(Cc4scnc4C)C[C@H]3O2)no1.O=C(O)C(F)(F)F` was run?
Answer: Its value is -18.74%.

Question: For `COC(=O)NCCCn1ccnc1-c1ccccc1`, which “Percent Effect” value is on record?
Answer: The value was 181.6%.

Question: How did the “Percent Effect” value turn out when `Cc1noc(C)c1CCCNC(=O)Nc1cccc([S+](C)[O-])c1` (centres undefined) was run?
Answer: The value was -8.91%.

Question: With `CCOC(C)c1noc(CN2CCN(c3ccncc3)CC2)n1` (centres undefined) as the compound, how does the “Percent Effect” value read?
Answer: Its value is -6.635%.

Question: Which “Percent Effect” value does the source give for `COCc1noc(-c2ccc(N(C)Cc3ccc(C)o3)nc2)n1` here?
Answer: Its value is -8.335%.

Question: Which “Percent Effect” value does the source give for `Cc1nc(C2CCCN(C(=O)c3cccc(S(C)(=O)=O)c3)C2)no1` (centres undefined) here?
Answer: The value was 8.734%.

Question: Which “Percent Effect” value does the source give for `O=C(N1CC(c2cccnc2)C1)C1(c2ccc(F)cc2)CCOCC1` here?
Answer: The value was 1.587%.

Question: How did the “Percent Effect” value turn out when `CCN1CC(=O)NCC12CCN(C(=O)c1ccco1)C2.O=C(O)C(F)(F)F` (centres undefined) was run?
Answer: The value was -12.24%.

Question: `CCN(CC)C(=O)c1cc(C2(C)CCN(C(C)=O)CC2)nc(C)n1` was tested. Which “Percent Effect” value did it give?
Answer: The value was 112.9%.

Question: For `CCS(=O)(=O)N1CCO[C@H]2[C@H](OCCCn3cccn3)CC[C@@H]21.O=C(O)C(F)(F)F`, which “Percent Effect” value is on record?
Answer: Its value is 3.946%.

Question: `CCc1cnc(N2C[C@H]3CCCC(N(C)Cc4ccccn4)[C@H]3C2)nc1` (some centres undefined) was tested. Which “Percent Effect” value did it give?
Answer: The value was -24.97%.

Question: How did the “Percent Effect” value turn out when `Cc1nn(C)c(C)c1C1COCCN1C(=O)c1cnc(N)c(Cl)c1` (centres undefined) was run?
Answer: The value was 1.304%.

Question: `Cc1nn(C)c(N(C)C)c1CNCc1cccnc1OC(C)C` was tested. Which “Percent Effect” value did it give?
Answer: The value was 107.9%.

Question: With `COc1c(F)cc(CN2CCC3(CC2)CN(C)C(=O)O3)cc1Cl` as the compound, how does the “Percent Effect” value read?
Answer: Its value is -3.055%.

Question: With `CC(NC(=O)CNCCn1cccn1)c1ccc2c(c1)OCCO2` (centres undefined) as the compound, how does the “Percent Effect” value read?
Answer: The value was -2.168%.

Question: How did the “Percent Effect” value turn out when `Cc1csc(CN2CC[C@H]3C[C@H](c4nnc(C)[nH]4)O[C@@H]3C2)n1` was run?
Answer: Its value is 1.224%.

Question: `CC1CCN(CC(O)Cn2cnc3ccsc3c2=O)CC1` (centres undefined) was tested. Which “Percent Effect” value did it give?
Answer: Its value is -6.513%.

Question: With `Cc1cc2c(cc1C)OC(C(=O)NCCNC(=O)C1CCCC1)C2` (centres undefined) as the compound, how does the “Percent Effect” value read?
Answer: The value was -3.964%.
